Our source for the Potency values is PubChem BioAssay (NCATS).

Values joined by “and” are separate entries in the source; they are usually repeats but may differ in a detail not shown here. Equal entries are not always repeated. Results filed as inconclusive are left out. Some compounds were tested as several samples or in several runs, with calls that do not always agree. Active and inactive are the calls of the source. Unless noted, the call rests on the fitted dose curve; in most records, active means well fitted curve in the direction sought with a large enough effect; inconclusive means small, poorly fitted or top-dose-only effect, or another doubt; inactive means no such curve, though single readings can be large; an effect the other way counts as inactive or inconclusive.

Assay [1] deals with Calcium and integrin-binding protein 1 (Homo sapiens) (UniProt Q99828). As to the kind of experiment: Primary qHTS for Identification of Calcium Integrin Binding Protein 1 (CIB1) Competitor (AID 1508620).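 Further: GST tagged CIB1 binding a fluorescein labelled alphaIIb integrin peptide tracer; top concentration of the series differs between compounds.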 The conditions noted are these: CIB1-GST / FITC-alphaIIb peptide fluorescence polarization; series mostly up to 57.7 µM. Put shortly: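 Fluorescence polarization competition: CIB1-GST (1 uM final) preincubated with compound 15 min at room temperature, then FITC-labeled alphaIIb peptide (100 nM final) added for another 15 min. Polarization read at Ex 480/Em 540.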
Chain of Calcium and integrin-binding protein 1 (Homo sapiens) (Q99828 whole entry, looked up): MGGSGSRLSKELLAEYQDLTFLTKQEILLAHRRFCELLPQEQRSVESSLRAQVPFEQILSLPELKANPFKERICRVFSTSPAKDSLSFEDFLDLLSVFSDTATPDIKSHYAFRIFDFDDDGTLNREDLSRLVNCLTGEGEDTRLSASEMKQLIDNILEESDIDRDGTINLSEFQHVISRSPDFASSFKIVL

A short description of assay [2]: Primary qHTS for small molecule stabilizers of the endoplasmic reticulum resident proteome: Secreted ER Calcium Modulated Protein (SERCaMP) assay (AID 1508630). Particulars: SH-SY5Y GLuc-SERCaMP (Gaussia luciferase released on ER calcium loss) secretion, thapsigargin, luminescence; series mostly up to 38.4 µM. Put shortly:
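The SH-SY5Y reporter protocol was run at 3 concentrations up to 38.3 uM (primary) or 11 concentrations (follow-up): 16 h compound, 100 nM thapsigargin for 4 h, then extracellular luciferase luminescence.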

Assay [3] deals with Cytochrome P450 2D6 (Homo sapiens) (UniProt P10635). As to the kind of experiment: Cytochrome P450 family 2 subfamily D member 6 (CYP2D6) small molecule antagonists: luciferase biochemical (cell-free) qHTS assay (AID 1645840; active means well fitted curve in the direction sought with a large enough effect in the repeat runs; an effect the other way counts as inactive or inconclusive; further: nearly all actives have a fitted effect of over 55% in size; further: potency means the concentration at half of the fitted maximal effect). The conditions noted are these: P450-Glo CYP2D6 enzyme, luciferin luminescence, 1 h; series mostly up to 57.4 µM. The method, boiled down: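 P450-Glo CYP2D6 system: proluciferin substrate converted by enzyme to luciferin, read by luminescence proportional to activity. Enzyme-substrate mix with compound 10 min at room temperature, then NADPH regeneration 1 h before detection reagent.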
Chain of Cytochrome P450 2D6 (Homo sapiens) (P10635 whole entry, looked up): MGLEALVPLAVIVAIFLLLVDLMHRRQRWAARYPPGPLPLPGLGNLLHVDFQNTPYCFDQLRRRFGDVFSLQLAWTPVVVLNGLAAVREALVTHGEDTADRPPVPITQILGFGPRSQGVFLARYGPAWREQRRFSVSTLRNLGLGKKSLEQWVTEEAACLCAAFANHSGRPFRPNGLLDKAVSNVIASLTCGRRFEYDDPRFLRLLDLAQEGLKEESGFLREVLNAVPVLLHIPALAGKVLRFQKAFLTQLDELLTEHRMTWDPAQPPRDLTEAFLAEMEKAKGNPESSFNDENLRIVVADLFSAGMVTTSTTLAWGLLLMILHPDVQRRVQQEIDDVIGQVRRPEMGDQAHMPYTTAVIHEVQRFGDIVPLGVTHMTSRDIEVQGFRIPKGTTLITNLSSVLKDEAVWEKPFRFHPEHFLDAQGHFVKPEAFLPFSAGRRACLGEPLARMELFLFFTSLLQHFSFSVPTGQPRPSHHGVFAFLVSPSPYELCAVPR
(In general: qHTS replaces the single test concentration by a dilution series.)

Assay [4] in a line: Primary qHTS for inhibitors of nuclear receptor binding SET domain protein 2 (NSD2) in an isogenic RCH-ACV NSD2 p.E1099K mutant (9B) (AID 1645876). Further: nearly all actives have a fitted effect of over 70% in size. Further: potency means the concentration at half of the fitted maximal effect. Particulars: RCH-ACV NSD2 E1099K (9B) viability, CellTiter-Glo, 72 h; series mostly up to 44.9 µM.
The nature of assay [5]: Primary qHTS for inhibitors of nuclear receptor binding SET domain protein 2 (NSD2) in an RCH-ACV wild type WT cells (2C) (AID 1645877). Further: nearly all actives have a fitted effect of over 70% in size. Further: potency means the concentration at half of the fitted maximal effect. Particulars: RCH-ACV (leukaemia line) NSD2 WT (2C) viability, CellTiter-Glo, 72 h; series mostly up to 44.9 µM.
Assay [6] has as its target Cytochrome P450 2C9 (Homo sapiens) (UniProt P11712). As to the kind of experiment: Cytochrome P450 family 2 subfamily C member 9 (CYP2C9) small molecule antagonists: luciferase biochemical (cell-free) qHTS assay (AID 1645842; active means well fitted curve in the direction sought with a large enough effect in the repeat runs; an effect the other way counts as inactive or inconclusive; further: nearly all actives have a fitted effect of over 55% in size; further: potency means the concentration at half of the fitted maximal effect). Particulars: P450-Glo CYP2C9 enzyme assay, luciferin luminescence; series mostly up to 57.4 µM. The method, boiled down:
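P450-Glo CYP2C9 system: proluciferin substrate with enzyme in mix containing 0.4% BSA, 10 min at room temperature, then NADPH regeneration solution added and incubated 1 h at 37C. Detection reagent stopped reaction; luminescence read after 20 min as RLU.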

For assay [7], the target named is Rap guanine nucleotide exchange factor 3 (Homo sapiens) (UniProt O95398). The assay is described as follows: Confirmatory qHTS for agonist of cAMP-regulated guanine nucleotide exchange factor 3 (EPAC1) (AID 1645881).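 Further: EPAC1 catalysed release of BODIPY-GDP from Rap1B seen as fluorescence loss; nearly all actives have a fitted effect of over 75% in size.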 The conditions noted are these: EPAC1 Rap1B BODIPY-GDP exchange fluorescence; series mostly up to 154 µM.
Chain of Rap guanine nucleotide exchange factor 3 (Homo sapiens) (O95398 whole entry, looked up): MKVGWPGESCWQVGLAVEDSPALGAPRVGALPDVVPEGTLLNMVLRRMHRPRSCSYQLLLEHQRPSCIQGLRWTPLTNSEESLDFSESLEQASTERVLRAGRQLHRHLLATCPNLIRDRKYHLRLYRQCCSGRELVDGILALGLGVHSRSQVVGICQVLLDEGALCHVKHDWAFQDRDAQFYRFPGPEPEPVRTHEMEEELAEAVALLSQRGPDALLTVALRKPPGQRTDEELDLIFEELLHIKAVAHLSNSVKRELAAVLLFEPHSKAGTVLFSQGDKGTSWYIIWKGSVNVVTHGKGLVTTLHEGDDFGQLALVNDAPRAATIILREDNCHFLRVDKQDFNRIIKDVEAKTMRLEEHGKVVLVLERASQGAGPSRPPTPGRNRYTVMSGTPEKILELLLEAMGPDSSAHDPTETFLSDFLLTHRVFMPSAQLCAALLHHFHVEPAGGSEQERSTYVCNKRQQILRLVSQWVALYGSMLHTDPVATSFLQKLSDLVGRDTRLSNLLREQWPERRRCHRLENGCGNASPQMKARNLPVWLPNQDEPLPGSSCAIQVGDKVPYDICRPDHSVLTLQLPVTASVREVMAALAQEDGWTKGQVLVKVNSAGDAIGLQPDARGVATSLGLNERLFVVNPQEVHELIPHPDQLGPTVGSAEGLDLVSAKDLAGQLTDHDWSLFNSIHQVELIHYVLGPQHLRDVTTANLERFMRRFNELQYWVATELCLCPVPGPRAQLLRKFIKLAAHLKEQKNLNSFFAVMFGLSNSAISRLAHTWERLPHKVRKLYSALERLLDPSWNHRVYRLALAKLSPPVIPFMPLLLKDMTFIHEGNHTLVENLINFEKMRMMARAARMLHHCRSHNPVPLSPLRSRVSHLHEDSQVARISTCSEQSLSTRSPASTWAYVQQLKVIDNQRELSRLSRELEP

Chain of Cytochrome P450 2C9 (Homo sapiens) (P11712 whole entry, looked up): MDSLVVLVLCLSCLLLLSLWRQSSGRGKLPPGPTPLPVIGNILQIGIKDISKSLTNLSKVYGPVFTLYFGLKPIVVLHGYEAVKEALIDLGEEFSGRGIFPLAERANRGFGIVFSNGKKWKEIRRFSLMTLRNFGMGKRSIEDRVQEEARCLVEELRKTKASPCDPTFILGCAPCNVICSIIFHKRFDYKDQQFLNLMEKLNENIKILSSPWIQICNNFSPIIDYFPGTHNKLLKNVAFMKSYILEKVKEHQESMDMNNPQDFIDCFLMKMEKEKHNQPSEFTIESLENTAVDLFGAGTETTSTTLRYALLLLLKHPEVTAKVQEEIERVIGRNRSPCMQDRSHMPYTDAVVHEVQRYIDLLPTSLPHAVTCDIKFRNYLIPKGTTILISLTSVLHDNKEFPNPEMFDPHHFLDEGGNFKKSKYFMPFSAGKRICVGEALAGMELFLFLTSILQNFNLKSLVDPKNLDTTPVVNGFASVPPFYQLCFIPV

Regarding `Cc1cccc(Nc2nc(N[C@@H]3CCCC[C@H]3N)ncc2C(N)=O)c1`, the Potency entry in assay [1] and in assay [2] was “inactive” each time. For the same compound, the Potency in assay [3] is 15.1 µM (active); in assay [4] it was 1.48 µM (active); in assay [5], 1.48 µM (active).

With `CCN1CCN(c2ccc(Nc3cc(N(C)C(=O)Nc4c(Cl)c(OC)cc(OC)c4Cl)ncn3)cc2)CC1`, the Potency result in assay [1], in assay [2], in assay [4] and in assay [5] was “inactive” each time. Further, in assay [6], the Potency is 23.9 µM (active).

On to `CN1CCN(c2cccc(Nc3nc4c(-c5ccc(S(C)(=O)=O)cc5)cccn4n3)c2)CC1`, for which the Potency result in assay [1] and in assay [2] was “inactive” each time. Moreover, the Potency was 12 µM (active) in assay [6]; 2.06 µM (active) and 5.9 µM (active) in assay [4]; 1.63 µM (active) and 8.33 µM (active) in assay [5].

For the compound `Cc1csc(-c2nnc(Nc3ccc(Oc4ncccc4-c4ccnc(N)n4)cc3)c3ccccc23)c1`, the Potency result in assay [1], in assay [2] and in assay [3] was “inactive” in each case. Moreover, the Potency in assay [6] is 12 µM (active); in assay [5], “inactive and 3 nM (active)”.

With `Cn1cnc(-c2cc3nccc(Oc4ccc(NC(=S)NC(=O)Cc5ccccc5)cc4F)c3s2)c1`, the Potency entry in assay [1], in assay [2] and in assay [3] was “inactive” throughout. In addition, the Potency in assay [6] was 1.9 µM (active); in assay [4], 5.15 µM (active) and 2.95 µM (active); in assay [5], 5.78 µM (active) and 3.32 µM (active).

As for `COc1nccc(-c2c(-c3ccc(F)cc3)ncn2C2CCC(O)CC2)n1` (stereo not drawn), the Potency result in assay [1], in assay [2], in assay [3] and in assay [6] was “inactive” throughout. Also, the Potency in assay [5] is 20.9 µM (active).

Take `CC(C)CN(C[C@@H](O)[C@H](Cc1ccccc1)NC(=O)O[C@H]1CO[C@H]2OCC[C@H]21)S(=O)(=O)c1ccc(N)cc1`: the Potency result in assay [1] and in assay [2] was “inactive” each time. Also, the Potency in assay [6] is 7.56 µM (active).

Take `NC(=O)c1nnn(Cc2cc(Cl)c(C(=O)c3ccc(Cl)cc3)c(Cl)c2)c1N`: the Potency result in assay [1], in assay [2] and in assay [7] was “inactive” each time. Further, in assay [3], the Potency was 26.8 µM (active).
